Results filed as inconclusive are left out. A call without a number means that no potency is given here. Activity calls are given as the source filed them. Unless noted, the call rests on the fitted dose curve; in most records, active means well fitted curve in the direction sought with a large enough effect; inconclusive means small, poorly fitted or top-dose-only effect, or another doubt; inactive means no such curve, though single readings can be large; an effect the other way counts as inactive or inconclusive.
Key:
[1] = target: Calcium and integrin-binding protein 1 (Homo sapiens) (UniProt Q99828); assay: Primary qHTS for Identification of Calcium Integrin Binding Protein 1 (CIB1) Competitor (AID 1508620);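 further: GST tagged CIB1 binding a fluorescein labelled alphaIIb integrin peptide tracer; top concentration of the series differs between compounds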
Method in brief: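 Fluorescence polarization competition: GST-tagged CIB1 (1 uM final) preincubated with compound 15 min at room temperature, then FITC-labelled alphaIIb peptide (100 nM final) added. After 15 min at room temperature, polarization read at Ex 480/Em 540.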

[2] = target: Calcium and integrin-binding protein 1 (Homo sapiens) (UniProt Q99828); assay: Confirmatory qHTS for Identification of Calcium Integrin Binding Protein 1 (CIB1) Competitor (AID 1508617); further: nearly all actives have a fitted effect of over 65% in size; further: potency means the concentration at half of the fitted maximal effect
Method in brief: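 Compounds at up to 114 uM final met 1 uM GST-tagged CIB1 for 15 min at room temperature (HEPES pH 7.4, 5 mM CaCl2). FITC-labelled alphaIIb peptide, 100 nM, added; polarization read after 15 min more.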

[3] = Primary qHTS for small molecule stabilizers of the endoplasmic reticulum resident proteome: Secreted ER Calcium Modulated Protein (SERCaMP) assay (AID 1508630)
Method in brief: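 The SH-SY5Y reporter protocol was run at 3 concentrations up to 38.3 uM (primary) or 11 concentrations (follow-up): 16 h compound, 100 nM thapsigargin for 4 h, then extracellular luciferase luminescence.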

[4] = Validation qHTS assay for inhibitors of Activation Induced Cytidine Deaminase (AID): UDG Counterscreen signal (AID 1347427)
Method in brief: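 Fluorescence at 560 nm excitation, 665 nm emission reports UDG signal after 250 mM NaOH (2x) addition and 30 min. Enzymes (AID 1 uM, UDG 2 U/mL, at 4/3x) preincubated 10 min with compound, then 4 h with 4x 250 nM DJC20/DJC23 substrate at room temperature.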

[5] = target: Single-stranded DNA cytosine deaminase (Homo sapiens) (UniProt Q9GZX7); assay: Validation qHTS assay for inhibitors of Activation Induced Cytidine Deaminase (AID): AID signal (AID 1347429)
Method in brief: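 AID+UDG coupled FRET deamination; cpds up to 114 uM final; DJC20/DJC23 substrate, 4 hr RT; NaOH stop, 30 min RT; read Ex 540/Em 590.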

[6] = target: Protein phosphatase 1D (Homo sapiens) (UniProt O15297); assay: RapidFire Mass Spectrometry qHTS Assay for Modulators of WT P53-Induced Phosphatase 1 (WIP1) (AID 1347424); further: potency means the concentration at half of the fitted maximal effect
Method in brief: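 RapidFire MS readout of dephosphorylated VEPPL-S-QETFS product, with 1 uM isotope-labelled peptide standard. Reaction: 10 nM WIP1, 2 uM phosphopeptide substrate, 5 min, room temperature, after 1 h compound preincubation; stopped with 0.5% formic acid.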

[7] = target: Protein phosphatase 1D (Homo sapiens) (UniProt O15297); assay: Rhodamine-PBP qHTS Assay for Modulators of WT P53-Induced Phosphatase 1 (WIP1) (AID 1347425)
Method in brief: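 The read-out is the change in Rhodamine-PBP fluorescence (f1 - f0, ex 525/em 598 nm) as Pi is released, read each minute for 11 min. Final reaction: 5 nM WIP1, 10 uM phosphopeptide VEPPL-pS-QETFS, 10 uM Rh-PBP, 50 mM Tris-HCl pH 7.5, 30 mM MgCl2. Compound was preincubated with enzyme for 1 hour at room temperature.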

[8] = A High-Content qHTS Against Drug Library for the Identification of Small Molecules that Inhibit DYT1 Early Onset Primary Dystonia-Associated Cell Pathology (AID 1645839; calls by dose curve; further: series mostly up to about 46 µM)
Text: Nicole Calakos M.D., Ph.D.
Duke University School of Medicine, Durham, NC
In DYT1 dystonia due to delGAG in the TOR1A gene, there is a robust and widely replicated finding of TorsinA protein mislocalization caused when the mutant protein is in excess of the wildtype protein (1-7). Stable HEK293 cell lines were created that replicate this phenomenon. Inducible expression of an EGFP-hu delE TorsinA encoding cDNA causes pronounced punctate cellular distribution. […] This phenotypic difference in EGFP-huTorsinA fusion protein distribution serves as an indicator of cell pathology. […] RNAi screen results with the assay were validated in DYT1 patient cell phenotypes, intersected with a known dystonia gene, and led to discovery of new human genetic dystonia associations.
The bioassay described herein is a high-content image screen with two readouts. The "%pathology" readout is the primary qHTS data channel, while the "cellcount" is the counterscreen qHTS channel. Desired active compounds are those that show inhibition in %pathology channel but no activity or minimal toxicity in cellcount readout.
1. Kustedjo, K., Bracey, M.H., and Cravatt, B.F. (2000). […] J. Biol. Chem. 275, 27933 - 27939.
2. Bragg, D.C., Kaufman, C.A., Kock, N., and Breakefield, X.O. (2004). Inhibition of N-linked glycosylation prevents inclusion formation by the dystonia-related mutant form of torsinA. Mol. Cell. Neurosci. 27, 417 - 426.
3. Gonzalez-Alegre, P., and Paulson, H.L. (2004). Aberrant Cellular Behavior of Mutant TorsinA Implicates Nuclear Envelope Dysfunction in DYT1 Dystonia. J. Neurosci. 24, 2593 - 2601.
4. Goodchild, R.E., and Dauer, W.T. (2004). Mislocalization to the nuclear envelope: an effect of the dystonia-causing torsinA mutation. Proc. Natl. Acad. Sci. U. S. A. 101, 847 - 852.
5. Kock, N., Allchorne, A.J., Sena-Esteves, M., Woolf, C.J., and Breakefield, X.O. (2006). RNAi blocks DYT1 mutant torsinA inclusions in neurons. Neurosci. Lett. 395, 201 - 205.
6. Hewett, J.W., Nery, F.C., Niland, B., Ge, P., Tan, P., Hadwiger, P., Tannous, B.A., Sah, D.W.Y., and Breakefield, X.O. (2008). siRNA knock-down of mutant torsinA restores processing through secretory pathway in DYT1 dystonia cells. Hum. Mol. Genet. 17, 1436 - 1445.
7. Calakos, N., Patel, V.D., Gottron, M., Wang, G., Tran-Viet, K.N., Brewington, D., Beyer, J.L., Steffens, D.C., Krishnan, R.R., and Zuchner, S. (2010). Functional evidence implicating a novel TOR1A mutation in idiopathic, late-onset focal dystonia. J. Med. Genet. 47, 646 - 650.
8. Rittiner* JE, Caffall* ZF, Hernandez-Martinez R, Sanderson SM, Pearson JL, Tsukayama KK, Liu AY, Xiao C, Tracy S, Shipman MK, Hickey P, Johnson J, Scott B, Stacy M, Saunders-Pullman R, Bressman S, Simonyan K, Sharma N, Ozelius LJ, Cirulli ET, Calakos N. Functional Genomic Analyses of Mendelian and Sporadic Disease Identify Impaired eIF2alpha Signaling as a Generalizable Mechanism for Dystonia. Neuron. 2016 Dec 21;92(6):1238-1251. doi: 10.1016/j.neuron.2016.11.012. Epub 2016 Dec 8. PMID: 27939583; PMCID: PMC5320521.
High-content, High-throughput Drug Screening Assay
The TorsinA mislocalization assay was modified from the previously published assay to accommodate compound testing in 1536 well format.1 Briefly, Flp-In T-REx 293 cells from Invitrogen in which a single copy of a cDNA is recombined into a specific genomic locus was used to create tetracycline-inducible expression of cDNA encoding either EGFP-hTOR1A (WT) or EGFP-delE hTOR1A (DYT1). WT and DYT1 cells were diluted to a concentration of 2 x 10^5 cells/mL in reduced serum media (DMEM High Glucose containing 1% tetracycline-tested FBS, 2 mM L-Glutamine, and 1% Penicillin/Streptomycin). 4 µl of WT cells and 4 µl of DTY1 cells were added to column 1 and columns 2-48, respectively, of a poly-D-lysine-coated, low base, black, clear bottom 1536 well plate (Corning, Corning, NY) using the BioRAPTR FRD Microfluidic Workstation (Beckman Coulter, Indianapolis, IN). The final cell number was 800 cells/well. […]

[9] = target: Cytochrome P450 2D6 (Homo sapiens) (UniProt P10635); assay: Cytochrome P450 family 2 subfamily D member 6 (CYP2D6) small molecule antagonists: luciferase biochemical (cell-free) qHTS assay (AID 1645840; active means well fitted curve in the direction sought with a large enough effect in the repeat runs; an effect the other way counts as inactive or inconclusive; further: nearly all actives have a fitted effect of over 55% in size; further: potency means the concentration at half of the fitted maximal effect)
Method in brief: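 P450-Glo CYP2D6 system: proluciferin substrate converted by enzyme to luciferin, read by luminescence proportional to activity. Enzyme-substrate mix with compound 10 min at room temperature, then NADPH regeneration 1 h before detection reagent.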

Sequence of Calcium and integrin-binding protein 1 (Homo sapiens) (Q99828 whole entry, looked up): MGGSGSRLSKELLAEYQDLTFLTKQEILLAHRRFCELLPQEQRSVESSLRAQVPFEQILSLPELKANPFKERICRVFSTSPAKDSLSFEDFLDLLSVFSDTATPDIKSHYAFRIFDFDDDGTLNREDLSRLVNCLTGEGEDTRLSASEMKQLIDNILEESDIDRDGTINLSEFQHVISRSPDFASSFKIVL
Sequence of Single-stranded DNA cytosine deaminase (Homo sapiens) (Q9GZX7 whole entry, looked up): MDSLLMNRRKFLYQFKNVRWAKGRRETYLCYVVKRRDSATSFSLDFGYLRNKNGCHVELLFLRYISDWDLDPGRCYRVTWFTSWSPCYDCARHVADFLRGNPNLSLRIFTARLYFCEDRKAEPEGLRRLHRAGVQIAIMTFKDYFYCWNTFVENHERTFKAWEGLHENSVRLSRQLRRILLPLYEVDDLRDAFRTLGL
Sequence of Protein phosphatase 1D (Homo sapiens) (O15297 whole entry, looked up): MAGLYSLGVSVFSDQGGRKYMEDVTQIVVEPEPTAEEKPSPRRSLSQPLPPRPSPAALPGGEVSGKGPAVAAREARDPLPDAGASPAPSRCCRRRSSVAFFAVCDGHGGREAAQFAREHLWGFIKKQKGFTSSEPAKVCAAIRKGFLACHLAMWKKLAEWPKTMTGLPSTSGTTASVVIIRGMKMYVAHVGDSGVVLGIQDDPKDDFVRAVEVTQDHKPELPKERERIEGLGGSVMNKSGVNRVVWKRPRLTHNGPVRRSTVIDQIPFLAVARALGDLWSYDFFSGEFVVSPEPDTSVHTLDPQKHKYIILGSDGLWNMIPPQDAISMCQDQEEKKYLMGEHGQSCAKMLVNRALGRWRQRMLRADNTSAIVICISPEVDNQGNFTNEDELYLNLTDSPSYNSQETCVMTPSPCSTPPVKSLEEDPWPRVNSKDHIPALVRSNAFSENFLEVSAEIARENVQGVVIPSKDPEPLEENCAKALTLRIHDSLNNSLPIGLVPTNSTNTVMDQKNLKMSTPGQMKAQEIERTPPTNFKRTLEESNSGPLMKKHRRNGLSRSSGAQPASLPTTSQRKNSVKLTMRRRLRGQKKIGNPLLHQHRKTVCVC
Sequence of Cytochrome P450 2D6 (Homo sapiens) (P10635 whole entry, looked up): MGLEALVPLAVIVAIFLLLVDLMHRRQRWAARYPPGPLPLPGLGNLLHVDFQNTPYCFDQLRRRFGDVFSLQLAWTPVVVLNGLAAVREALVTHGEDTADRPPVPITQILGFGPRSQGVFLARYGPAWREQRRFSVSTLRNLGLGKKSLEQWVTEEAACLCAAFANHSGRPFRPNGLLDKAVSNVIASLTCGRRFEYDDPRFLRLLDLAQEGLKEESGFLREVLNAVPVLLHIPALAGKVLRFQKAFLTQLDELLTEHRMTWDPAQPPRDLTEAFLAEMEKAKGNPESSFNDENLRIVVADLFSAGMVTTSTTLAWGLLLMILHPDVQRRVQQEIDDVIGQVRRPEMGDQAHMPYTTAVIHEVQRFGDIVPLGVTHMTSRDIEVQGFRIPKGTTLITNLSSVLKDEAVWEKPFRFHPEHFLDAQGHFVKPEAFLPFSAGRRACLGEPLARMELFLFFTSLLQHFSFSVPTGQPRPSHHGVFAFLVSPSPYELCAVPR

## Cn1cc(C2=C(c3c4n(c5ccccc35)CCC(CN)C4)C(=O)NC2=O)c2ccccc21 (stereo not drawn)
[1]
  Potency: inactive

## O=C1c2cccc(O)c2C(=O)c2c(O)cc(CO)cc21
[2]
  Potency: inactive
[3]
  outcome: inactive

## COc1ccc2cc([S+]([O-])Cc3ncc(C)c(OC)c3C)nc2c1
[4]
  outcome: inactive
[5]
  outcome: inactive
[1]
  Potency: inactive

## COc1ccnc2[nH]cc(C(=O)C(=O)N3CCN(C(=O)c4ccccc4)C[C@@H]3C)c12
[1]
  Potency: inactive

## Nc1nc(=O)n([C@H]2CSC(CO)O2)cc1F (stereo partly drawn)
[1]
  Potency: inactive

## O=C(O)[C@H](CC(=O)N1C[C@@H]2CCCC[C@H]2C1)Cc1ccccc1
[1]
  Potency: inactive

## N[C@H]1CN(c2c(F)cc3c(=O)c(C(=O)O)cn(C4C[C@@H]4F)c3c2Cl)CC12CC2 (stereo partly drawn)
[6]
  Potency: inactive
[7]
  outcome: inactive
[1]
  Potency: inactive
[3]
  outcome: inactive
[8]
  outcome: inactive

## O=c1[nH]c(=O)n([C@H]2C[C@@H](O)[C@@H](CO)O2)cc1C=CBr
[4]
  outcome: inactive
[5]
  outcome: inactive
[1]
  Potency: inactive
[3]
  outcome: inactive

## CCn1c(=O)c2c(nc(C=Cc3ccc(OC)c(OC)c3)n2C)n(CC)c1=O
[6]
  Potency: inactive
[7]
  outcome: inactive
[1]
  Potency: inactive
[3]
  outcome: inactive
[8]
  outcome: inactive

## N#CC(=Cc1ccc(O)c(O)c1)C(=O)NCc1ccccc1
[1]
  Potency: inactive

## Oc1cc2c(cc1O)C1c3ccc(O)c(O)c3OCC1(O)C2 (stereo not drawn)
[1]
  Potency: inactive

## Nc1ccn(C[C@@H](CO)OCP(=O)(O)O)c(=O)n1
[1]
  Potency: inactive

## O=C1c2c(O)cccc2[C@@H]([C@@H]2O[C@H](CO)[C@@H](O)[C@H](O)[C@H]2O)c2cc(CO)cc(O)c21
[1]
  Potency: inactive

## Cc1coc2c1C(=O)C(=O)c1c-2ccc2c(C)cccc12
[2]
  Potency: 39.8 µM (active)
[1]
  Potency: inactive
[9]
  Potency: 3.38 µM (active)

## CC(Oc1ccc(O)cc1)(P(=O)(O)O)P(=O)(O)O
[1]
  Potency: inactive

## Cc1ccccc1C(=O)Nc1ccc(C(=O)N2CCCC(O)c3cc(Cl)ccc32)c(C)c1 (stereo not drawn)
[6]
  Potency: inactive
[7]
  outcome: inactive
[1]
  Potency: inactive
[3]
  outcome: inactive

## CCCCC(=O)O[C@]1(C(=O)CO)[C@@H](C)C[C@H]2[C@@H]3CCC4=CC(=O)C=C[C@]4(C)[C@@]3(F)[C@@H](O)C[C@@]21C
[6]
  Potency: inactive
[7]
  outcome: inactive
[1]
  Potency: inactive
[3]
  outcome: inactive
[8]
  outcome: inactive

## Cc1ccc(-n2[nH]c(C)c(N=Nc3cccc(-c4cccc(C(=O)O)c4)c3O)c2=O)cc1C
[6]
  Potency: 12.6 µM (active)

## CN1CCCN(C(=O)c2cccc(-c3ccc(C=C4C(=O)Nc5ccc(Cl)cc54)o3)c2)CC1
[2]
  Potency: 35.5 µM (active)
[3]
  outcome: inactive

## Nc1nc(=O)n([C@H]2C[C@H](O)[C@@H](CO)O2)cc1F
[1]
  Potency: inactive

## Nc1ccn(C2CO[C@H](CO)O2)c(=O)n1 (stereo partly drawn)
[6]
  Potency: inactive
[7]
  outcome: inactive
[8]
  outcome: inactive

## CC[C@H]1OC(=O)[C@H](C)[C@@H](O[C@H]2C[C@@](C)(OC)[C@@H](O)[C@H](C)O2)[C@H](C)[C@@H](O[C@@H]2O[C@@H](C)C[C@H](N(C)C)[C@@H]2O)[C@](C)(O)C[C@@H](C)C(=O)[C@H](C)[C@@H](O)[C@]1(C)O
[1]
  Potency: inactive

## OC[C@@H](O)[C@@H](O)[C@H](O)[C@@H](O)CO
[1]
  Potency: inactive

## CCOC(=O)[C@H](CCc1ccccc1)N[C@@H](C)C(=O)N1[C@@H](C(=O)O)C[C@H]2CCC[C@@H]21
[1]
  Potency: inactive

## CC(=O)ON=C1C(c2c(O)[nH]c3cc(Br)ccc23)=Nc2ccccc21
[1]
  Potency: inactive

## CN[C@H](CC(C)C)C(=O)N[C@H]1C(=O)N[C@@H](CC(N)=O)C(=O)N[C@@H]2C(=O)N[C@H]3C(=O)N[C@H](C(=O)N[C@H](C(=O)O)c4cc(O)cc(O)c4-c4cc3ccc4O)[C@H](O)c3ccc(c(Cl)c3)Oc3cc2cc(c3O[C@@H]2O[C@H](CO)[C@@H](O)[C@H](O)[C@@H]2O[C@H]2C[C@](C)(N)[C@H](O)[C@H](C)O2)Oc2ccc(cc2Cl)[C@H]1O
[4]
  outcome: inactive
[5]
  outcome: inactive
[1]
  Potency: inactive

## COc1cc(C(C)C)c(Oc2cnc(NC(CO)CO)nc2N)cc1I
[1]
  Potency: inactive

## CCN(CC)CCNC(=O)c1c(C)[nH]c(C=C2C(=O)Nc3ccc(F)cc32)c1C
[1]
  Potency: inactive

## O=S(=O)(O)CCSSCCS(=O)(=O)O
[1]
  Potency: inactive

## CC1(C)O[C@@H]2C[C@H]3[C@@H]4CCC5=CC(=O)C=C[C@]5(C)[C@@H]4[C@@H](O)C[C@]3(C)[C@]2(C(=O)CO)O1
[6]
  Potency: inactive
[7]
  outcome: inactive
[1]
  Potency: inactive
[3]
  outcome: inactive
[8]
  outcome: inactive
[9]
  Potency: inactive

## CCCc1nc(C(C)(C)O)c(C(=O)O)n1Cc1ccc(-c2ccccc2-c2nn[nH]n2)cc1
[1]
  Potency: inactive

## Cc1cn([C@@H]2O[C@H](CO)[C@@H](O)[C@H]2F)c(=O)[nH]c1=O
[6]
  Potency: inactive
[7]
  outcome: inactive
[1]
  Potency: inactive
[8]
  outcome: inactive

Reference: PubChem BioAssay (NCATS)
